Source: PubChem (National Center for Advancing Translational Sciences (NCATS))
D1 potentiator = human D1 dopamine receptor positive modulation; P21728; HEK293 TREx D1 cells, calcium flux, dopamine EC20 potentiation; potentiation, % at 10 µM; 360,000 tested, 0.036% active; AID 504651; in the data active means potentiation above about 30%; further: 0% is about no effect
Target sequence (P21728 whole entry, looked up): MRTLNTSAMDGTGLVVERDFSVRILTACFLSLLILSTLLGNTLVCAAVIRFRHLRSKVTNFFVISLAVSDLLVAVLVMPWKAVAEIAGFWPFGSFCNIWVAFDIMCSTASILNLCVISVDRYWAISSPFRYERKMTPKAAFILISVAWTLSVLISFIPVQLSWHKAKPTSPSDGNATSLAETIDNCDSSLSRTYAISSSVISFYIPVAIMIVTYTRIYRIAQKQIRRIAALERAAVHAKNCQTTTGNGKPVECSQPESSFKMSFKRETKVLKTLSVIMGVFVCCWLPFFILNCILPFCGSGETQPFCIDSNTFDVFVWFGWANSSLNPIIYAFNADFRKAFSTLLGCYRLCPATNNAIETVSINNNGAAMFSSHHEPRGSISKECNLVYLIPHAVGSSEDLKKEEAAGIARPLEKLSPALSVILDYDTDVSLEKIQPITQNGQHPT
D3 ag = D3 dopamine receptor (human) agonism; D3R DiscoveRx beta-arrestin cells, luminescence, 90 min; P35462; 410,000 tested, 0.58% active; max activation, %; in the data active means max activation above about 30%; further: 0% is about no effect
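Agonist mode: compounds and dopamine controls were applied to plated cells for 90 min at 37 degrees C after an overnight attachment at 1500 cells/well. Luminescent read-out followed 30 - 60 minutes at room temperature with DiscoveRx detection reagent.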
D1 antag = blocks dopamine activation of the human D1 receptor | P21728 | HEK293 TREx D1 cells, calcium flux, dopamine EC80; active compounds read low | activity change, negative = inhibition, % at 10 µM | 360,000 tested, 3.2% active | AID 504652; in the data active means activity change below about -30%; further: on the % scale 0 is the no-effect control and ±100 the full control effect
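After overnight tetracycline induction at 30 C, force-coupled D1 HEK293 cells took up a no-wash calcium dye at room temperature. Compounds were added and monitored 180 s, and the response to EC80 dopamine was then recorded.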
DRD3 antagonist = D3 dopamine receptor (human) antagonism | D3R cells, DiscoveRx beta-arrestin luminescence, antagonist mode; active compounds read low | max response, negative = inhibition, % | 360,000 tested, 2.5% active | P35462; in the data active means max response below about -50%; further: on the % scale 0 is the no-effect control and ±100 the full control effect
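Cells plated overnight at 1500 cells/well, then exposed to library compounds with dopamine controls for 90 minutes at 37 degrees C. DiscoveRx reagent added for 30–60 minutes at room temperature; luminescence read, quantitative HTS format.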
D1 agonist = human D1 receptor agonism; HEK293 T-REx D1 cells, calcium flux, agonist mode; 360,000 tested, 1% active; AID 504660; activation, % at 2 µM; P21728; in the data active means activation above about 30%; further: 0% is about no effect
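Agonism was scored from calcium flux recorded over 180 s (1 read/s) after pintool compound addition, following a 10-cycle baseline. Cells were inducible force-coupled HEK293 TREx D1, plated overnight at 30 C and loaded with no-wash calcium dye.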
* = called active by the depositor. Sampled rows, rich in hits. Any-hit rate of the full collection: about 6%.

O=C(Nc1cccc([N+](=O)[O-])c1)c1ccncc1 was read as D1 potentiator -9, D3 ag -5, D1 antag 1, DRD3 antagonist 3 and D1 agonist 1.
Screening O=C(CCNS(=O)(=O)c1ccccc1)OCC(=O)c1ccc(F)cc1 returned D1 potentiator -3, D3 ag -4, D1 antag -40*, DRD3 antagonist 2 and D1 agonist 17.
Screening CN(C)c1nc(NCc2ccccc2)nc(SCC(=O)Nc2ccc(Cl)c(Cl)c2)n1 returned D1 potentiator 2, D3 ag 46*, D1 antag 8, DRD3 antagonist 41 and D1 agonist 6.
`CC(C)NC(=O)COc1coc(CN2CCN(c3ccccc3)CC2)cc1=O` gave D1 potentiator 0, D3 ag 1, D1 antag -26, DRD3 antagonist -62* and D1 agonist 6.
`Cc1noc(C)c1S(=O)(=O)N(CC(=O)NCc1ccccc1Cl)c1ccc(C(C)C)cc1` gave D1 potentiator 1, D3 ag 5, D1 antag -7 and D1 agonist 2.
`COc1ccc(CNC(=O)Cc2c(C)c3cc4c(C)coc4c(C)c3oc2=O)cc1` gave D1 potentiator 6, D3 ag 11, D1 antag -1 and D1 agonist 5.
`C=CCn1c(CCCNC(=O)C(C)(C)C)nc2ccccc21` gave D1 potentiator -4, D3 ag 5, D1 antag -12, DRD3 antagonist 1 and D1 agonist 1.
`CCOC(=O)c1ccc(NC(=S)N(CCN2CCCCCC2)Cc2cccs2)cc1` gave D1 potentiator -1, D3 ag -16, D1 antag 3, DRD3 antagonist -75* and D1 agonist 9.
`Cc1ccc(NC(=O)C2CCN(C(=O)c3ccccc3C)CC2)cc1` gave D1 potentiator 0, D3 ag -1, D1 antag -44*, DRD3 antagonist 4 and D1 agonist 0.
`COc1ccc(-n2ccnc(NCc3ccccc3OC)c2=O)cc1` gave D1 potentiator -4, D3 ag -2, D1 antag -8 and D1 agonist 3.
Screening COc1cccc(NC(=O)C(=O)N/N=C/c2cc(C)n(-c3ccc(Cl)c(Cl)c3)c2C)c1 returned D1 potentiator 1, D3 ag -9, D1 antag -11, DRD3 antagonist -94* and D1 agonist 3.
Screening S=C(NCc1ccc2c(c1)OCO2)NC1CCN(Cc2ccccc2)CC1 returned D1 potentiator -6, D3 ag -20, D1 antag -15, DRD3 antagonist -60* and D1 agonist 38*.
Screening COc1ccc(/C=C2/SC(=S)N(c3ccc(S(=O)(=O)Nc4nccs4)cc3)C2=O)cc1 returned D1 potentiator -1, D3 ag 16, D1 antag -1, DRD3 antagonist -54* and D1 agonist 2.
`Cc1ccc(CCNS(=O)(=O)c2cnc[nH]2)cc1` gave D1 potentiator 5, D3 ag -4, D1 antag 16, DRD3 antagonist -66* and D1 agonist 2.
`COc1ccc(CCNC(=O)Cn2cnc3sc(C)c(-c4ccc(F)cc4)c3c2=O)cc1OC` gave D1 potentiator -6, D3 ag 1, DRD3 antagonist 11 and D1 agonist 34*.
`COc1ccc(CC(=O)NCc2nc3cccnc3n2Cc2ccc(C)cc2)cc1OC` gave D1 potentiator -3, D3 ag -2, D1 antag 8 and D1 agonist 0.
O=[N+]([O-])c1ccc(O)c(/C=N/Nc2ccccn2)c1 was read as D1 potentiator -1, D3 ag -12, D1 antag 1, DRD3 antagonist -70* and D1 agonist 2.
Screening Cc1ccc(SCC(=O)Nc2ccc(S(=O)(=O)Nc3ncccn3)cc2)cc1 returned D1 potentiator 4, D3 ag -5, D1 antag -11, DRD3 antagonist -1 and D1 agonist 1.
CCOc1ccccc1N1CCN(Cc2cccc(OC)c2O)CC1 was read as D1 potentiator -10, D3 ag -66, D1 antag -32*, DRD3 antagonist -93* and D1 agonist -2.
